Measurements reported in PubChem BioAssay (Tox21).
Active and inactive are the calls of the source. Entries that show only a call come without a potency. Unless noted, the call rests on the fitted dose curve; in most records, active means well fitted curve in the direction sought with a large enough effect in the repeat runs; inconclusive means weak or mixed curves; inactive means flat fitted curve, though single readings scatter.

system: not listed separately; assay: qHTS assay to test for compound auto fluorescence at 460 nm (blue) in HepG2 cells (AID 720687); conditions: autofluorescence 405/460 nm, 1 h; series mostly up to 91.3 µM
In short: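 HepG2 cells in MEM with 10% FBS, attached overnight at 37 C, were exposed to compound or DMSO for 1 hr at 37 C, 5% CO2. Blue fluorescence was read at 405/460 nm, with triamterene as reference fluorophore.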

| SMILES | outcome |
| --- | --- |
| C=CC(=O)OCC | inactive |
| C=CCc1ccccc1O | inactive |
| Nc1ccc2c(c1)Cc1ccccc1-2 | inactive |
| C[C@H]1[C@@H]2Cc3ccc(O)cc3[C@@]1(C)CCN2C | inactive |
| COC1=CC(=O)O[C@@H](/C=C/c2ccc3c(c2)OCO3)C1 | inactive |
| CCC(C)(C)c1ccc(O)c(C(C)(C)CC)c1 | inactive |
| O=C(O)c1cc(I)cc(I)c1I | inactive |
| O=C(O)C(O)C(O)C(=O)O (stereo unspecified) | inactive |
| Cc1ncc(C[n+]2csc(CCO)c2C)c(N)n1 | inactive |
| C[CH2][Hg][S]c1ccccc1C(=O)O | inactive |
| O=P(OCC(Br)CBr)(OCC(Br)CBr)OCC(Br)CBr (stereo unspecified) | inactive |
| CCCCCCCCCCCC[N+](C)(C)CCOc1ccccc1 | inactive |
| CCC1(CCC(C)C)C(=O)NC(=O)NC1=O | inactive |
| O=[N+]([O-])O[C@H]1CO[C@H]2[C@@H]1OC[C@H]2O[N+](=O)[O-] | inactive |
| CCC(C)Cl (stereo unspecified) | inactive |
| [Cl-].[Cl-].[Hg+2] | inactive |
| OC[P+](CO)(CO)CO | inactive |

| SMILES | outcome |
| --- | --- |
| O=C(O)c1cc(Cl)ccc1Cl | inactive |
| C[N+]1(CCC(C(N)=O)(c2ccccc2)c2ccccc2)CCCCC1 | inactive |
| COP(=O)(OC)OC(Br)C(Cl)(Cl)Br (stereo unspecified) | inactive |
| Nc1cccc2ccccc12 | inactive |
| O=C(Cc1ccccc1)c1ccccc1 | inactive |
| CCC1(CC)C(=O)NC(=O)NC1=O | inactive |
| CC(C)(C)N(NC(=O)c1ccc(Cl)cc1)C(=O)c1ccccc1 | inactive |
| CC(=O)NNc1ccccc1 | inactive |
| c1ccc2sc(SNC3CCCCC3)nc2c1 | inactive |
| CCC1CCC(=O)O1 (stereo unspecified) | inactive |
| O=C(O)CCCOc1ccc(Cl)cc1Cl | inactive |
| O=[N+]([O-])c1cc(Cl)c(Cl)cc1Cl | inactive |
| Nc1ccccc1C(=O)OCCc1ccccc1 | inactive |
| CC(C)(C)CC(C)(C)c1ccc(O)cc1 | inactive |
| CN1C(=O)CN=C(c2ccccc2)c2cc([N+](=O)[O-])ccc21 | inactive |
| NC(=S)c1c(Cl)cccc1Cl | inactive |
| CC(=O)OC(c1ccccc1)C(Cl)(Cl)Cl (stereo unspecified) | inactive |

biological target: Glucocorticoid receptor (Homo sapiens) (UniProt P04150); assay: qHTS assay to identify small molecule agonists of the glucocorticoid receptor (GR) signaling pathway (AID 720691; active means well fitted activation curve with a large enough effect in the signal ratio in the repeat runs, not every such curve was filed as active; inconclusive means weak or mixed curves, or effect the other way; inactive means no such curve, though single readings can be large or run the other way; the % refers to the signal ratio; further: potency means the concentration at half of the fitted maximal effect); conditions: GR-bla HeLa, beta-lactamase reporter ratio, 18 h; series mostly up to 62.4 µM
In short: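 A HeLa cervical cancer line expressing GR and a glucocorticoid response element-driven beta-lactamase gene is treated with compounds for 18 h; LiveBLAzer B/G FRET substrate is then applied and fluorescence read.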

Sequence of Glucocorticoid receptor (Homo sapiens) (P04150 whole entry, looked up): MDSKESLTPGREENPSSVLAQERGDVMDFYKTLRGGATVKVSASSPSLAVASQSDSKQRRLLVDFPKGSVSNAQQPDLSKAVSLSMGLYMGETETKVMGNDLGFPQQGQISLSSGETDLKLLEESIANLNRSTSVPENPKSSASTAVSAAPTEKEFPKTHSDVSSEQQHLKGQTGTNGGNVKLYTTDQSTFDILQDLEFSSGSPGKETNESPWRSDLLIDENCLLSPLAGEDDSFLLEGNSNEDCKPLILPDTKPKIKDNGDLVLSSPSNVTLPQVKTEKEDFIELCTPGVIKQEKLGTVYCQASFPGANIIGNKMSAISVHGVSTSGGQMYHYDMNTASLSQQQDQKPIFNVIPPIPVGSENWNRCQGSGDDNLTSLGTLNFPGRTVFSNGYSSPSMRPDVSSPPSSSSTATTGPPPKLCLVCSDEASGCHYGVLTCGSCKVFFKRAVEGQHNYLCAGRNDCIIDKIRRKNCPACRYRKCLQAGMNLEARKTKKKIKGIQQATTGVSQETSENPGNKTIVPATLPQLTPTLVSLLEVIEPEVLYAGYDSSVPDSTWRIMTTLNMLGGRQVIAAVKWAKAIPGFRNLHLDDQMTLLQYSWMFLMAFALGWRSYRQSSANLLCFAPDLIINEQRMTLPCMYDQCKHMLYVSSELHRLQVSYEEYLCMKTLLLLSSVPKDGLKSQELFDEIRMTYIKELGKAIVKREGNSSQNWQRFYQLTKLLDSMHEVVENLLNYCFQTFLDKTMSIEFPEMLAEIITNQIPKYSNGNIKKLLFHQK

| SMILES | Potency |
| --- | --- |
| O=C(N/N=C/c1ccc([N+](=O)[O-])o1)c1cc([N+](=O)[O-])cc([N+](=O)[O-])c1O | inactive |
| C=CC(=O)OCC | inactive |
| C=CCc1ccccc1O | inactive |
| Nc1ccc2c(c1)Cc1ccccc1-2 | inactive |
| C[C@H]1[C@@H]2Cc3ccc(O)cc3[C@@]1(C)CCN2C | inactive |
| COC1=CC(=O)O[C@@H](/C=C/c2ccc3c(c2)OCO3)C1 | inactive |
| O=C(O)c1cc(I)cc(I)c1I | inactive |
| CCCCCBr | inactive |
| O=S(=O)(Cl)Cl | inactive |
| O=P(OCC(Br)CBr)(OCC(Br)CBr)OCC(Br)CBr (stereo unspecified) | inactive |
| O=[N+]([O-])O[C@H]1CO[C@H]2[C@@H]1OC[C@H]2O[N+](=O)[O-] | inactive |
| CCC(C)Cl (stereo unspecified) | inactive |
| OC[P+](CO)(CO)CO | inactive |
| O=C(O)c1cc(Cl)ccc1Cl | inactive |
| C[N+]1(CCC(C(N)=O)(c2ccccc2)c2ccccc2)CCCCC1 | inactive |
| COP(=O)(OC)OC(Br)C(Cl)(Cl)Br (stereo unspecified) | inactive |
| O=C(Cc1ccccc1)c1ccccc1 | inactive |
| CCC1(CC)C(=O)NC(=O)NC1=O | inactive |
| CC(C)(C)N(NC(=O)c1ccc(Cl)cc1)C(=O)c1ccccc1 | inactive |
| c1ccc2sc(SNC3CCCCC3)nc2c1 | inactive |
| CCC1CCC(=O)O1 (stereo unspecified) | inactive |
| O=[N+]([O-])c1cc(Cl)c(Cl)cc1Cl | inactive |
| Nc1ccccc1C(=O)OCCc1ccccc1 | inactive |
| CN1C(=O)CN=C(c2ccccc2)c2cc([N+](=O)[O-])ccc21 | 0.338 µM [inconclusive] (active) |
| NC(=S)c1c(Cl)cccc1Cl | inactive |
| CC(=O)OC(c1ccccc1)C(Cl)(Cl)Cl (stereo unspecified) | inactive |

biological target: Glucocorticoid receptor (Homo sapiens) (UniProt P04150); assay: qHTS assay to identify small molecule antagonists of the glucocorticoid receptor (GR) signaling pathway (AID 720692; active means well fitted inhibition curve with a large enough effect in the signal ratio in the repeat runs, not every such curve was filed as active; inconclusive means weak or mixed curves, or effect the other way; inactive means no such curve, though single readings can be large or run the other way; the % refers to the signal ratio; further: potency means the concentration at half of the fitted maximal effect); conditions: GR-bla HeLa, beta-lactamase FRET ratio, dexamethasone-stimulated, 18 h; series mostly up to 58.5 µM
In short: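 GRE-bla HeLa line, dex-stimulated (5 nM final). Compound exposure 18 h, 37 C. Beta-lactamase FRET read after 2 h RT substrate.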

| SMILES | Potency |
| --- | --- |
| O=C(N/N=C/c1ccc([N+](=O)[O-])o1)c1cc([N+](=O)[O-])cc([N+](=O)[O-])c1O | inactive |
| C=CC(=O)OCC | inactive |
| C=CCc1ccccc1O | inactive |
| C[C@H]1[C@@H]2Cc3ccc(O)cc3[C@@]1(C)CCN2C | inactive |
| COC1=CC(=O)O[C@@H](/C=C/c2ccc3c(c2)OCO3)C1 | inactive |
| O=C(O)c1cc(I)cc(I)c1I | inactive |
| CCCCCBr | inactive |
| O=P(OCC(Br)CBr)(OCC(Br)CBr)OCC(Br)CBr (stereo unspecified) | 55.7 µM (active) |
| CCC(C)Cl (stereo unspecified) | inactive |
| OC[P+](CO)(CO)CO | inactive |
| C[N+]1(CCC(C(N)=O)(c2ccccc2)c2ccccc2)CCCCC1 | inactive |
| COP(=O)(OC)OC(Br)C(Cl)(Cl)Br (stereo unspecified) | inactive |
| O=C(Cc1ccccc1)c1ccccc1 | inactive |
| CCC1(CC)C(=O)NC(=O)NC1=O | inactive |
| CC(C)(C)N(NC(=O)c1ccc(Cl)cc1)C(=O)c1ccccc1 | inactive |
| CC(=O)NNc1ccccc1 | 10.9 µM (active) |
| c1ccc2sc(SNC3CCCCC3)nc2c1 | inactive |
| CCC1CCC(=O)O1 (stereo unspecified) | inactive |
| O=[N+]([O-])c1cc(Cl)c(Cl)cc1Cl | inactive |
| Nc1ccccc1C(=O)OCCc1ccccc1 | inactive |
| NC(=S)c1c(Cl)cccc1Cl | inactive |
